ANO1 activ – mouse TMEM16A channel activation, primary screen; actives 0.3% (n = 340,000); HEK293 TMEM16A/YFP-H148Q/I152L, iodide quench fluorescence; active compounds read low; AID 623877; Q8BHY3; B-score at 10 µM;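 active = fluorescence-ratio B-score plate-corrected deviation score at least 3 library SD below zero, with starting fluorescence score within 5 deviations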;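 also: channel opened by trigger with iodide after compound preincubation; score built on the fluorescence ratio of max minus min over baseline; more negative score means more quench and so TMEM16A activation or potentiation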
MEKK2 WT-MEK5 – raises or lowers MEK5 binding to wildtype human MEKK2 PB1 domain | Q9Y2U5 | bead flow cytometry, Alexa488-MEK5 binding to MEKK2 WT; actives lie on both sides | binding response (% of control), % at 10 µM | actives 1.1% (n = 290,000); in the data active = binding response below about 67% or above about 130%
NTR1 agonist – activates human neurotensin receptor 1; P30989; NTR1-U2OS beta-arrestin-GFP spot imaging, agonist mode; activation, % at 20 µM; actives 0.17% (n = 330,000); AID 493036;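 active = activation at or above 40% of the spot to cytoplasm intensity ratio, with at least 20 cells analyzed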
ANO1 block – blocks the mouse calcium-activated chloride channel TMEM16A | Q8BHY3 | HEK293 TMEM16A/YFP iodide influx fluorescence, ionomycin | normalized B-score (activity score, 25-100; higher = stronger inhibition) at 10 µM | actives 1.2% (n = 310,000);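 active = ratio plate-corrected score three or more library SD toward inhibition, starting fluorescence score within five deviations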;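 also: score derived from kinetic fluorescence span divided by baseline fluorescence per well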
MEKK2mut PB1 HTS – signal of MEK5 binding to mutant human MEKK2 PB1 domain; bead flow cytometry, Alexa488-MEK5 binding to MEKK2 mutant; percent response, % at 10 µM; actives 0.35% (n = 290,000); in the data active = percent response above about 24%, passing the limit was not always enough
MEKK3 PB1 HTS – modulators (inhibitors or enhancers) of MEK5 binding to human MEKK3 PB1 domain; Q99759; bead-based flow cytometry, Alexa488-MEK5 binding to MEKK3; actives lie on both sides; 0 = blocked by unlabeled MEK5, 100 = vehicle; binding response (% of control), % at 10 µM; actives 1.4% (n = 290,000);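 active = binding response more than 3 SD above or below the average of its plate-row segment, actives on both sides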;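 also: Alexa488 bead fluorescence after subtracting the streptavidin-only scavenger bead signal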
Target sequence (Q99759 whole entry, looked up, the tested form may be a part): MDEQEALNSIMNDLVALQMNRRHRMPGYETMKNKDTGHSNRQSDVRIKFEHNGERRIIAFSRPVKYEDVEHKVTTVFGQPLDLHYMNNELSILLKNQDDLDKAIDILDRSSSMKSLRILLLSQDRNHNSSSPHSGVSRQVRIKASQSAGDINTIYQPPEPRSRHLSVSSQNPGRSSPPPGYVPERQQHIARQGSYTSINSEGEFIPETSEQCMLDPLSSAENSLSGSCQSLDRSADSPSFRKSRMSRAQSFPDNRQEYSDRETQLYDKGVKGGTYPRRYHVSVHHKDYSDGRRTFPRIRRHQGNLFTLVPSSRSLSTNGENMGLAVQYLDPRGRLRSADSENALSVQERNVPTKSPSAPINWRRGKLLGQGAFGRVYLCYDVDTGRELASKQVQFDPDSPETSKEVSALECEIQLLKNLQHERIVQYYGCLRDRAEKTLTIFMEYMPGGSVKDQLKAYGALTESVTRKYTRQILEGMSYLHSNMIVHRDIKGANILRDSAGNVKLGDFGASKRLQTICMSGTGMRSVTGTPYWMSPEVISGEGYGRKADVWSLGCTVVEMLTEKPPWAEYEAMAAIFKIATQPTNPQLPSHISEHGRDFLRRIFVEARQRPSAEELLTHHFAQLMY
MEKK2wt confirm – raises or lowers MEK5 binding to wildtype human MEKK2, retest | actives 2.4% (n = 5,900) | binding response (% of control), % at 10 µM | bead flow cytometry, Alexa488-MEK5 binding to MEKK2 WT; actives lie on both sides | shares compounds with MEKK3 PB1 HTS; in the data active = binding response below about 16% or above about 210%; inactive = in between
MEKK2mut confirm – signal of MEK5 binding to mutant human MEKK2, retest; percent response, % at 10 µM; actives 2% (n = 5,900); shares compounds with MEKK3 PB1 HTS; AID 1893; bead flow cytometry, Alexa488-MEK5 binding to MEKK2 mutant; in the data active = percent response mostly above about 71%, no sharp cut-off; inactive = mostly below about 38%;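 also: higher means compound restores mutant binding toward wildtype level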
MEKK3-MEK5 inh – confirmation of inhibitors of MEK5 binding to human MEKK3. binding response (% of control), % at 10 µM. actives 1.8% (n = 5,900). shares compounds with MEKK3 PB1 HTS. bead flow cytometry, Alexa488-MEK5 binding to MEKK3; active compounds read low;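 active = binding response below 72% of control, or above a set upper limit, though filed actives all read lower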;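 also: lower values mean stronger disruption of MEK5 binding to MEKK3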
Hits are given with their value; [ ] = another dose, or the depositor's remark. Most compounds without a hit are left out; they make up all but 3.4% or so of the library.

For CCCCC(=O)NC1(C(F)(F)F)C(=O)Nc2c1c(=O)n(C)c(=O)n2C (stereo unspecified) the results were ANO1 activ inactive, MEKK2 WT-MEK5 inactive, NTR1 agonist inactive, ANO1 block inactive, MEKK2mut PB1 HTS inactive and MEKK3 PB1 HTS inactive.
For O=C(O)C(=O)Nc1ccc(NC(=O)C(c2ccccc2)c2ccccc2)cc1 the results were ANO1 activ inactive, MEKK2 WT-MEK5 3.0[inhibitor], NTR1 agonist inactive, ANO1 block inactive, MEKK2mut PB1 HTS inactive, MEKK3 PB1 HTS 2.0[inhibitor], MEKK2wt confirm inactive, MEKK2mut confirm inactive and MEKK3-MEK5 inh inactive.
For COC(=O)CCC(=O)OC1(C)C(=O)C2=CN(CC(C)C)C(c3ccc(OC)cc3)=CC2=C(Br)C1=O (stereo unspecified) the results were MEKK2 WT-MEK5 -7.0[inhibitor], NTR1 agonist inactive, ANO1 block inactive, MEKK2mut PB1 HTS inactive, MEKK3 PB1 HTS inactive, MEKK2wt confirm inactive, MEKK2mut confirm inactive and MEKK3-MEK5 inh 71.
`CC(C)Cc1ccc(C(C)C(=O)Nc2nccs2)cc1` (stereo unspecified) gave ANO1 activ inactive, MEKK2 WT-MEK5 inactive, NTR1 agonist inactive, ANO1 block inactive, MEKK2mut PB1 HTS inactive and MEKK3 PB1 HTS inactive.
COc1ccc([N+](=O)[O-])cc1NC(=O)COC(C)=O was read as ANO1 activ inactive, MEKK2 WT-MEK5 inactive, NTR1 agonist inactive, ANO1 block inactive, MEKK2mut PB1 HTS inactive and MEKK3 PB1 HTS inactive.
CC(C)c1nc2sc3c(=O)n(N)cnc3c2c2c1COC(C)(C)C2 was read as ANO1 activ inactive, MEKK2 WT-MEK5 inactive, NTR1 agonist inactive, ANO1 block inactive, MEKK2mut PB1 HTS inactive, MEKK3 PB1 HTS 145, MEKK2wt confirm inactive, MEKK2mut confirm inactive and MEKK3-MEK5 inh inactive.
Screening COc1ccc(S(=O)(=O)N2CCC(C(=O)N3CCCCC3)CC2)cc1OC returned ANO1 activ inactive, MEKK2 WT-MEK5 inactive, NTR1 agonist inactive, ANO1 block inactive, MEKK2mut PB1 HTS inactive, MEKK3 PB1 HTS 130.0, MEKK2wt confirm inactive, MEKK2mut confirm inactive and MEKK3-MEK5 inh inactive.
`CC(=O)c1c(C)[nH]c(C(=O)CSc2nnc(-c3ccco3)o2)c1C` gave ANO1 activ inactive, MEKK2 WT-MEK5 inactive, NTR1 agonist inactive, ANO1 block inactive, MEKK2mut PB1 HTS inactive, MEKK3 PB1 HTS 152, MEKK2wt confirm inactive, MEKK2mut confirm inactive and MEKK3-MEK5 inh inactive.
Screening Cc1cc(C)c(C#N)c(N2CCSCC2)n1 returned ANO1 activ inactive, MEKK2 WT-MEK5 3.0[inhibitor], NTR1 agonist inactive, ANO1 block inactive, MEKK2mut PB1 HTS inactive, MEKK3 PB1 HTS 2.0[inhibitor], MEKK2wt confirm inactive, MEKK2mut confirm inactive and MEKK3-MEK5 inh inactive.
Screening CCOC(=O)c1c(C)[nH]c(O)c1C=Nc1ccc(C(F)(F)F)cc1 returned ANO1 activ inactive, MEKK2 WT-MEK5 inactive, NTR1 agonist inactive, ANO1 block inactive, MEKK2mut PB1 HTS inactive, MEKK3 PB1 HTS 132, MEKK2wt confirm inactive, MEKK2mut confirm inactive and MEKK3-MEK5 inh inactive.
`O=C(CN1C2=NCCN2c2ccccc21)c1ccc(Br)s1` gave ANO1 activ inactive, MEKK2 WT-MEK5 inactive, NTR1 agonist inactive, ANO1 block inactive, MEKK2mut PB1 HTS inactive, MEKK3 PB1 HTS 142, MEKK2wt confirm inactive, MEKK2mut confirm inactive and MEKK3-MEK5 inh inactive.
`CN(C)CCCN1C(=O)C(O)=C(C(=O)c2cccs2)C1c1cccc([N+](=O)[O-])c1` (stereo unspecified) gave MEKK2 WT-MEK5 1.0[inhibitor], NTR1 agonist inactive, ANO1 block inactive, MEKK2mut PB1 HTS inactive, MEKK3 PB1 HTS 2.0[inhibitor], MEKK2wt confirm inactive, MEKK2mut confirm inactive and MEKK3-MEK5 inh inactive.
Screening CC1CC(C)CN(C(=O)COC(=O)c2cccc([N+](=O)[O-])c2)C1 (stereo unspecified) returned ANO1 activ inactive, MEKK2 WT-MEK5 inactive, NTR1 agonist inactive, ANO1 block inactive, MEKK2mut PB1 HTS inactive, MEKK3 PB1 HTS 48.0[inhibitor], MEKK2wt confirm inactive, MEKK2mut confirm inactive and MEKK3-MEK5 inh inactive.
For Cn1c(=O)c2c(ncn2CC(N)=O)n(C)c1=O the results were ANO1 activ inactive, MEKK2 WT-MEK5 inactive, NTR1 agonist inactive, ANO1 block inactive, MEKK2mut PB1 HTS inactive and MEKK3 PB1 HTS inactive.
Screening CCN(CC)c1nc(N)c([N+](=O)[O-])c(NCCO)n1 returned ANO1 activ inactive, MEKK2 WT-MEK5 inactive, NTR1 agonist inactive, ANO1 block inactive, MEKK2mut PB1 HTS inactive, MEKK3 PB1 HTS 134, MEKK2wt confirm inactive, MEKK2mut confirm inactive and MEKK3-MEK5 inh inactive.
Screening Cc1nc(Nc2ccc(C(=O)O)cc2)nc(Nc2ccc(C(=O)O)cc2)c1[N+](=O)[O-] returned ANO1 activ inactive, MEKK2 WT-MEK5 inactive, NTR1 agonist inactive, ANO1 block inactive, MEKK2mut PB1 HTS inactive and MEKK3 PB1 HTS inactive.
Screening Cc1ccc(NC(=O)CSc2nnc(-c3cccnc3)o2)c(C)c1 returned ANO1 activ inactive, NTR1 agonist inactive and ANO1 block inactive.
For COc1ccc(C[C@H]2CN3C(=NC[C@@H]3C)N2CCNC(=O)CCC2CCCCC2)cc1 the results were ANO1 activ inactive, MEKK2 WT-MEK5 inactive, NTR1 agonist inactive, ANO1 block inactive, MEKK2mut PB1 HTS inactive and MEKK3 PB1 HTS inactive.
`O=C1CC(=C2c3ccccc3-c3ccccc32)C(=O)N1CCCCN1CCN(c2ccccc2)CC1` gave ANO1 activ inactive, MEKK2 WT-MEK5 155, NTR1 agonist inactive, ANO1 block inactive, MEKK2mut PB1 HTS inactive, MEKK3 PB1 HTS inactive, MEKK2wt confirm inactive, MEKK2mut confirm inactive and MEKK3-MEK5 inh inactive.
`N#Cc1ccc(C(=O)Nc2cccc3ccccc23)c(F)c1` gave ANO1 activ inactive, MEKK2 WT-MEK5 inactive, NTR1 agonist inactive, ANO1 block inactive, MEKK2mut PB1 HTS inactive and MEKK3 PB1 HTS inactive.
Cc1nn(C2CCCO2)c(=O)nc1N (stereo unspecified) was read as MEKK2 WT-MEK5 inactive, NTR1 agonist inactive, ANO1 block inactive, MEKK2mut PB1 HTS inactive and MEKK3 PB1 HTS inactive.
`O=C(N/N=C/c1ccc(Cl)cc1Cl)c1n[nH]c2c1CCCC2` gave ANO1 activ inactive, MEKK2 WT-MEK5 inactive, NTR1 agonist inactive, ANO1 block inactive, MEKK2mut PB1 HTS inactive, MEKK3 PB1 HTS 128, MEKK2wt confirm inactive, MEKK2mut confirm inactive and MEKK3-MEK5 inh inactive.
